Only some compounds are listed: those with a hit (about 28% of all), similar ones and a draw of the others.
CD11b adhes enh – CD11b/CD18-fibrinogen binding enhancement | P05107+P11215 | K562 CD11b/CD18 adhesion to fibrinogen, ATPlite luminescence | activation, % at 10 µM | 93,000 compounds, 0.07% hits | AID 1499;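 active = 10 µM primary screen giving 50% or more activity, confirmed by 40% or more on retest at that dose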
CYP2C9 act – CYP2C9 (human) activation; 96,000 compounds, 1.4% hits; recombinant CYP2C9, luciferin-H conversion, luminescence; stronger effect = higher value; factor 1 = untreated enzyme, 0 = blocked; activation factor at 5 µM; AID 1024;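 active = activation factor of 2 or more for CYP2C9 at a 5 µM dose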
CYP2C9 inhib – human CYP2C9 inhibition; CYP2C9 Supersomes, luciferin-H conversion, luminescence; inhibition, % at 5 µM; 96,000 compounds, 20% hits;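 active = blocking of liver enzyme CYP2C9 beyond about 50% at 5 µM, limit read from the data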
CD11b adhes inh – inhibitors of human CD11b/CD18 binding to fibrinogen; K562 CD11b/CD18 adhesion to fibrinogen, ATPlite luminescence; Mn2+ added to activate the integrin; inhibition, % at 10 µM; 93,000 compounds, 0.54% hits;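 active = primary inhibition of 50% or more at 10 µM, then 40% or more on retest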
CYP2C19 inhib – human CYP2C19 inhibition. CYP2C19 Supersomes, luciferin-H EGE luminescence, 30 min. 96,000 compounds, 21% hits. inhibition, % at 5 µM;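 active = CYP2C19 inhibition above a set limit at 5 µM in the primary screen, cut at about 50% in these data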
Target sequence (P33261 whole entry, looked up): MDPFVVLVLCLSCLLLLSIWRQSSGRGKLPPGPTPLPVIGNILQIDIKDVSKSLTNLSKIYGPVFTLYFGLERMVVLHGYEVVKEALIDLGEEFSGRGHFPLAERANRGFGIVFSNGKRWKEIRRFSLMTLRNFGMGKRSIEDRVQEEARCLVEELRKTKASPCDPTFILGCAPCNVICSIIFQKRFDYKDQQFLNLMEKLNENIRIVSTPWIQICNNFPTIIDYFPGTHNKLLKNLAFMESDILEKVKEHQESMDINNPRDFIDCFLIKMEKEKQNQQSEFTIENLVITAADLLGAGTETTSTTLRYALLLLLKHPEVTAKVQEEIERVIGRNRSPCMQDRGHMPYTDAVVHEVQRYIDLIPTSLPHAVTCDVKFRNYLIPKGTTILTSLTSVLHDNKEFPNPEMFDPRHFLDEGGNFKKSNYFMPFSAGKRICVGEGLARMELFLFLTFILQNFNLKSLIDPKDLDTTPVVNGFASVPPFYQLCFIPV
CYP2C19 act – increases human CYP2C19 enzyme activity; P33261; recombinant CYP2C19, luciferin-H EGE luminescence; stronger effect = higher value; 0 = fully inhibited enzyme, 1 = untreated enzyme; activation factor at 5 µM; 96,000 tested, under 10 active;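 active = activation factor of at least 2 at 5 µM in the primary screen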
A number is an active result; i = inactive; nt = no result shown.

SMILES | CD11b adhes enh | CYP2C9 act | CYP2C9 inhib | CD11b adhes inh | CYP2C19 inhib | CYP2C19 act
CC(C)(C)NC(=O)C(c1ccncc1)N(Cc1cccs1)C(=O)Cn1nnc(-c2cccs2)n1 (stereo unspecified) | i | i | 92 | i | 92 | i
CC(C)(C)NC(=O)NC(=O)COC(=O)COc1ccc2c(c1)CCC2 | i | i | i | i | 50 | i
COc1cc(Cl)ccc1S(=O)(=O)n1nc(C)cc1C | i | i | i | i | 75 | i
O=C(CCNc1ccc(F)cc1)c1cccc([N+](=O)[O-])c1 | i | i | i | i | 56 | i
CCCc1nnc(SCC(=O)N2CCCCC2)n1CCCOC | i | i | i | i | i | i
O=[N+]([O-])c1ccc(N2CCN(S(=O)(=O)c3ccc(Cl)cc3)CC2)cc1NCc1cccnc1 | i | i | 53 | i | i | i
CCOC(=O)c1c(C)[nH]c(C)c1C(=O)COC(=O)C1CCCN1S(=O)(=O)c1ccccc1F (stereo unspecified) | i | i | 95.0 | i | 100.4 | i
CC(=O)c1c(C)nc2ccc(Cl)cn12 | i | i | i | i | i | i
COc1ccc(-c2nnc(SCC(=O)NCc3ccco3)n2C)cc1 | i | i | i | i | i | i
CCOC(=O)C1CCN(c2c(NCc3ccc(C(=O)NCCC(C)C)cc3)c(=O)c2=O)CC1 | nt | i | 59 | nt | i | i
COc1cccc(-n2nnnc2SCC(=O)c2cc(OC)ccc2OC)c1 | i | i | i | i | i | i
c1ccc(CNc2ccc3c(c2)ncn3C2CCCCC2)nc1 | i | i | i | i | i | i
O=C(COc1ccccc1)NCCSc1ccccc1 | i | i | 60 | i | 97 | i
O=C(C1CC1)N1CCc2cc(Br)cc(S(=O)(=O)N3CCN(c4ccccn4)CC3)c21 | i | i | 95 | i | 72 | i
Cc1cnn(-c2ccc3nnc(-c4ccc(Br)cc4)n3n2)c1 | i | i | i | i | i | i
C=CCn1c(SCc2cccc3ccccc23)nnc1-c1cccnc1 | i | i | i | i | 89 | i
CC(=O)Nc1cccc(Oc2ncnc3scc(-c4ccc(C)cc4)c23)c1 | i | nt | nt | i | nt | nt
O=C1COc2ccc(C(=O)c3ccccc3)cc2CN1 | i | i | i | i | i | i
COc1ccccc1C(c1nnnn1C(C)(C)C)N1CCN(Cc2ccncc2)CC1 (stereo unspecified) | nt | i | 89.4 | nt | 79.1 | i
COc1cccc(-n2nnnc2SCC(=O)NCCc2ccccc2)c1 | i | i | i | i | 93 | i
O=C1C(=O)N(Cc2cccnc2)C(c2ccccn2)/C1=C(/O)c1ccc(F)cc1 (stereo unspecified) | i | i | 71 | i | i | i
COc1nc(N/N=C/c2ccc(C)cc2)nc(N2CCCCC2)n1 | i | nt | nt | i | nt | nt
Cn1c(C(=O)NCc2cccs2)cc2oc3ccccc3c21 | i | i | 79 | i | 51 | i
COc1ccccc1N1CCN(C(=O)c2cc3cc(Br)ccc3oc2=O)CC1 | i | i | i | i | 59.2 | i
Cc1ccc(SCC(=O)NCCSC(C)(C)C)cc1 | i | i | i | i | i | i
SMILES | CD11b adhes enh | CYP2C9 act | CYP2C9 inhib | CD11b adhes inh | CYP2C19 inhib | CYP2C19 act
COc1ccc(/C=N/NS(=O)(=O)c2ccccc2)cc1OS(=O)(=O)c1ccccc1 | i | i | 93.5 | i | i | i
O=C(Cc1c(F)cccc1Cl)c1ccc(O)cc1O | i | i | i | i | i | i
CCN1CCN(C(=O)C2CCN(Cc3cc(Cl)ccc3O)CC2)CC1 | i | i | i | i | i | i
Cc1nn(-c2ccccc2)c(/N=C/c2ccc(O)cc2)c1-c1ccccc1 | i | nt | nt | i | nt | nt
Nc1nc2c(s1)CC(c1ccccc1)CC2 (stereo unspecified) | i | i | i | i | 69 | i
COc1cccc(-n2nnnc2S(C)(=O)=O)c1 | i | i | i | i | i | i
CCCCC(SCC(=O)Nc1ccccc1)C(=O)O (stereo unspecified) | i | i | 70.5 | i | i | i
CCCn1c(-c2cccs2)nc2ccccc21 | i | i | i | i | i | i
Cn1c(SCC(=O)N2CCCc3ccccc32)nnc1-c1ccccc1 | i | i | i | i | i | i
COc1cccc(C2/C(=C(/O)c3ccc(C)cc3)C(=O)C(=O)N2Cc2ccco2)c1 (stereo unspecified) | i | nt | nt | i | nt | nt
CCOC(=O)C1CCN(C(=O)COc2cccc(C)c2)CC1 | nt | i | i | nt | 81.3 | i
COc1cccc2cc(C(=O)N3CCC(C)CC3)c(=O)oc12 | i | 2.9 | i | i | i | i
O=C(CCCn1c(=O)c2ccccc2n(CC(=O)NCc2ccco2)c1=O)NCc1ccco1 | i | i | i | i | i | i
CCOC(=O)Nc1ccc2c(c1)N(C(=O)CN1CCN(C)CC1)c1ccccc1S2 | i | i | i | i | 58 | i
CC1=NCCN1S(=O)(=O)c1cc(Cl)ccc1Cl | nt | 2.8 | i | nt | 50.9 | i
CCCCCn1c(N2CCC(C(N)=O)CC2)nc2c1c(=O)[nH]c(=O)n2C | i | i | i | i | i | i
CCCN=C(Nc1ccc(Cl)cc1)c1cccnc1 | i | i | i | i | 54 | i
CCCCCNc1c(C(=O)OCC)c(=O)[nH]c2ccccc12 | i | i | i | i | i | i
Cc1ccc(CCC(=O)Nc2nccs2)o1 | i | i | i | i | 63 | i
COc1ccc(CSC(=N)N)cc1[N+](=O)[O-] | i | i | 62 | i | 51 | i
COc1ccccc1N1CCN(C(=O)C(Cc2ccccc2)NC(=O)C2CCCCC2)CC1 (stereo unspecified) | i | i | 87 | i | 99 | i
CCOCCCNC(=O)COc1ccc(OC)cc1 | i | i | i | i | i | i
Cc1ccccc1-c1cc(-c2ccccc2O)n[nH]1 | i | i | 96.1 | i | 92.7 | i
Cc1cc2cc(CN(CCN3CCOCC3)C(=O)Nc3ccccc3F)c(=O)[nH]c2cc1C | i | i | i | i | i | i
O=C(NCCSc1c[nH]c2ccccc12)C1CC1 | i | i | i | i | i | i
SMILES | CD11b adhes enh | CYP2C9 act | CYP2C9 inhib | CD11b adhes inh | CYP2C19 inhib | CYP2C19 act
O=C(COC(=O)c1cc([N+](=O)[O-])ccc1NCc1ccccc1Cl)NCC(F)(F)F | i | nt | nt | i | nt | nt
COc1ccc(Cc2nnc(SCC(=O)NCC3CCCO3)o2)cc1 (stereo unspecified) | i | i | i | i | i | i
Cc1ccc(C)c(NC(=O)CN(C)C(=O)[C@@H](NC(=O)c2ccc(C(C)(C)C)cc2)C(C)C)c1 | i | nt | nt | i | nt | nt
CC(=O)CCc1ccc(OCCCCn2cncn2)cc1 | i | i | i | i | i | i
CC1CN(C(=O)CN2C(=O)NC3(CCCCCC3)C2=O)CC(C)O1 (stereo unspecified) | nt | i | i | nt | i | i
CCN(CC)c1ncnc2sc(C(=O)N3CCN(c4ccccc4)CC3)c(C)c12 | i | i | 62.5 | i | i | i
O=C(NCc1cccc(Cl)c1)c1cccnc1 | i | i | i | i | i | i

Screening results from PubChem.
